Results reported in PubChem BioAssay (Tox21).
Records with an inconclusive call do not appear. The source made the active and inactive calls. Unless noted, calls follow the shape of the dose curve; as a rule, active = well fitted curve in the direction sought with a large enough effect in the repeat runs; inconclusive = weak or mixed curves; inactive = no such curve, though single readings can be large; an effect the other way counts as inactive or inconclusive.

Columns and labels:
[1] = qHTS assay to identify small molecule agonists of the sonic hedgehog signaling (Shh) pathway - cell viability counter screen (AID 1259366); also: nearly all actives have a fitted effect of over 50% in size
How it was run: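 Viability measured fluorometrically (CellTiter-Fluor, 1hr, 37C) in 3T3 Gli1-Luc reporter cells after 23hr compound exposure within a 24hr incubation at 37C/5% CO2.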

[2] = qHTS assay to identify small molecule antagonists of the sonic hedgehog signaling (Shh) pathway - cell viability counter screen (AID 1259367); also: nearly all actives have a fitted effect of over 55% in size
How it was run: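 After a 4 hr settling period, 3T3 Gli1-Luc cells were treated with DMSO-dissolved chemicals and conditioned medium, kept 24 hr at 37C in 5% CO2, and assayed for viability by CellTiter-Fluor fluorescence following 1 hr reagent incubation.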

[3] = qHTS assay to identify small molecule agonists of the sonic hedgehog signaling (Shh) pathway (AID 1259368; calls by dose curve;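 also: NIH/3T3-derived 3T3Gli1-Luc cells carrying a stable Gli1-driven firefly luciferase reporter; series mostly up to about 92 µM; nearly all actives have a fitted effect of over 15% in size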)
How it was run: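 Luminescent signal was taken as a measure of Gli1-controlled luciferase expression in stably transfected NIH/3T3-derived cells that had been treated for 24 hr with compounds delivered in DMSO.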

[4] = qHTS assay to identify small molecule antagonists of the sonic hedgehog signaling (Shh) pathway (AID 1259369; calls by dose curve; also: nearly all actives have a fitted effect of over 45% in size)
How it was run: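 Screening used 3T3Gli1-Luc cells at 2,000 per well, compounds delivered in DMSO, and conditioned medium as agonist stimulus; plates incubated 24hr at 37 C and 5% CO2 before a 30min luciferase step.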

[5] = biological target: Estrogen receptor beta (Homo sapiens) (UniProt Q92731); assay: qHTS assay to identify small molecule agonists of the estrogen receptor beta (ER-beta) signaling pathway (AID 1259377; active = well fitted activation curve with a large enough effect in the signal ratio in the repeat runs, not every such curve was filed as active; the % refers to the signal ratio)
Chain of Estrogen receptor beta (Homo sapiens) (Q92731 whole entry, looked up): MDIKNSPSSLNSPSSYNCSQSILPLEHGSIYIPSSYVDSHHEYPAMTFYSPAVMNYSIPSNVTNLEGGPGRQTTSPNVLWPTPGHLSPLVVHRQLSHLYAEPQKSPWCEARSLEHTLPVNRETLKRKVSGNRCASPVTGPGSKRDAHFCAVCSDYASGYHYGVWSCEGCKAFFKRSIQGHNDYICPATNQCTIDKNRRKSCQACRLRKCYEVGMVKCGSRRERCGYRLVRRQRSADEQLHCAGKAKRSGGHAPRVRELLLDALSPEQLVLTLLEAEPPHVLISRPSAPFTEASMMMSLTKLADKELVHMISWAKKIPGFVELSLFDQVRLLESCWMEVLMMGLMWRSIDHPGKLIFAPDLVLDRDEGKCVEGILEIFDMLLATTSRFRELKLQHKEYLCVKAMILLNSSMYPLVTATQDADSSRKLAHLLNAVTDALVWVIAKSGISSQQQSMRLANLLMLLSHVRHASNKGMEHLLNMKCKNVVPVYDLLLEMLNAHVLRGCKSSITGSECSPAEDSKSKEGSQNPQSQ
How it was run: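 A UAS-controlled beta-lactamase reporter in ER-beta-UAS-bla HEK293T cells reports receptor activation. Compounds act for 16 hr at 37C in 2% charcoal-stripped serum, and a FRET substrate is read by fluorescence after 2 hours.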

[6] = biological target: Estrogen receptor beta (Homo sapiens) (UniProt Q92731); assay: qHTS assay to identify small molecule antagonists of the estrogen receptor beta (ER-beta) signaling pathway (AID 1259378; active = well fitted inhibition curve with a large enough effect in the signal ratio in the repeat runs, not every such curve was filed as active; the % refers to the signal ratio)
How it was run: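 ER-beta-UAS-bla HEK293T (GripTite) cells in 2% charcoal-stripped FBS medium were preincubated 6 hr at 37C, dosed with compound, then stimulated with 1 nM E2 (final) for 16 hr; beta-lactamase reporter read by B/G FRET fluorescence after 2 hr substrate loading.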

[7] = qHTS assay to identify small molecule agonists of the androgen receptor (AR) signaling pathway in the presence of an antagonist - cell viability counter screen (AID 1259379);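 also: MDA-kb2 human breast cancer cells carrying an MMTV luciferase reporter; series mostly up to about 92 µM; nearly all actives have a fitted effect of over 25% in size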
How it was run: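 In MDA-kb2 cells (human breast carcinoma, MMTV-luciferase), compounds at 15 concentrations plus 3.0uM nilutamide; 16 hr, 37C, 0% CO2; CellTiter-Fluor fluorescence read for viability.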

[8] = qHTS assay to identify small molecule agonists of the estrogen receptor beta (ER-beta) signaling pathway - cell viability counter screen (AID 1259380); also: nearly all actives have a fitted effect of over 30% in size
How it was run: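 Viability of ER-beta-UAS-bla HEK293T cells was determined by CellTiter-Glo luminescence following 16 hr treatment with test compounds at 37C.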

[9] = qHTS assay to identify small molecule antagonists of the estrogen receptor beta (ER-beta) signaling pathway - cell viability counter screen (AID 1259382); also: series mostly up to about 92 µM; nearly all actives have a fitted effect of over 55% in size
How it was run: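 Tox21 10K library tested in qHTS format on ER-beta-bla HEK293T cells stimulated with 1nM E2; 16 hr treatment at 37C. Same-well CellTiter-Glo luminescence served as the cell viability measure.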

[10] = biological target: Thyrotropin receptor (Homo sapiens) (UniProt P16473); assay: qHTS assay to identify small molecule antagonists of the thyroid stimulating hormone receptor (TSHR) signaling pathway (AID 1259385; calls by dose curve; also: nearly all actives have a fitted effect of over 20% in size)
Chain of Thyrotropin receptor (Homo sapiens) (P16473 whole entry, looked up): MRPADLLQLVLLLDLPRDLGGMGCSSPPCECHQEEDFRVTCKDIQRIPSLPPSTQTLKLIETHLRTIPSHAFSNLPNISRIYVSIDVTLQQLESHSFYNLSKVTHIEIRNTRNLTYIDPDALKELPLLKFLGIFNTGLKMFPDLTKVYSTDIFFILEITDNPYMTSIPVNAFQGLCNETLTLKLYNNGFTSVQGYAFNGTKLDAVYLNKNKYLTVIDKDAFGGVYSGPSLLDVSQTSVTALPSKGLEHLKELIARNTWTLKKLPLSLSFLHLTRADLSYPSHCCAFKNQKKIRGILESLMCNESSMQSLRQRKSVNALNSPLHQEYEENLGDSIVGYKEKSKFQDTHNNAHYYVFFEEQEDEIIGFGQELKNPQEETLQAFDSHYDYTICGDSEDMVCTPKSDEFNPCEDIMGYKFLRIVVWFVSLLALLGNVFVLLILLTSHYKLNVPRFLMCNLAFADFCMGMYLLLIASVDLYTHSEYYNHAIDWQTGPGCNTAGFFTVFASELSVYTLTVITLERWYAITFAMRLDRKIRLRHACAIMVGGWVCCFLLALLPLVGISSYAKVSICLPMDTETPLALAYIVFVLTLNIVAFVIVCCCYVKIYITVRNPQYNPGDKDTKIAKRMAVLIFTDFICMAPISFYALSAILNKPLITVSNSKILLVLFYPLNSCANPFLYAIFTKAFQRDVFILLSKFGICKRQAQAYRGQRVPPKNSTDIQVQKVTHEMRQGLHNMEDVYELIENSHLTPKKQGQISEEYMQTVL
How it was run: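 TSHR-HEK293 cells were plated and held 18 h at 37C/5% CO2, then given compound plus Ro20-1724 and stimulated with TSH at 1.5 ng/mL final. After 30 min at room temperature, cAMP was detected with cAMP-d2/anti-cAMP-cryptate (1 h) by fluorescence.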

[11] = qHTS assay to identify small molecule agonists of the estrogen receptor alpha (ER-alpha) signaling pathway in the presence of an antagonist - cell viability counter screen (AID 1259386);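 also: series mostly up to about 92 µM; cells exposed to compounds for 22 h at 37 °C before the viability read; nearly all actives have a fitted effect of over 30% in size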
How it was run: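 Fluorescent CellTiter-Fluor viability signal from VM7Luc4E2 cells, with the reagent added during the final hour of a 22hr compound exposure at 37C in the presence of 10.0nM ICI-182,780.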

[12] = qHTS assay to identify small molecule agonists of the progesterone receptor (PR) signaling pathway - cell viability counter screen (AID 1346799; calls by dose curve; also: nearly all actives have a fitted effect of over 45% in size)
How it was run: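 Counter screen for cytotoxicity: compound-treated PR-UAS-bla HEK293T cells (16 hr, 37C, 5% CO2) were assayed with CellTiter-Glo, luminescence measured after 30 min at room temperature.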

[13] = qHTS assay to identify small molecule antagonists of the TGF-beta/Smad signaling pathway - cell viability counter screen (AID 1346824); also: nearly all actives have a fitted effect of over 50% in size
How it was run: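 SBE-bla HEK 293T cells were plated overnight at 37 C, then given compounds in DMSO plus TGF-beta1 (added as 0.25 ng/mL solution) for 5 hr. After the bla read, CellTiter-Glo was added to the same wells and luminescence read after 30 min at room temperature.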

[14] = qHTS assay to identify small molecule agonists of the TGF-beta/Smad signaling pathway - cell viability counter screen (AID 1346829); also: top concentration of the series differs between compounds; nearly all actives have a fitted effect of over 45% in size
How it was run: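 Luminescence from CellTiter-Glo, read after a 30 min room-temperature incubation, gives cell viability of SBE-bla HEK 293T cells treated 5 hr with compounds at 37 C.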

[15] = biological target: Estrogen receptor (Homo sapiens) (UniProt P03372); assay: qHTS assay to identify small molecule agonists of the estrogen receptor alpha (ER-alpha) signaling pathway in the presence of an antagonist (AID 1259383; calls by dose curve; also: top concentration of the series differs between compounds; nearly all actives have a fitted effect of over 15% in size)
Chain of Estrogen receptor (Homo sapiens) (P03372 whole entry, looked up): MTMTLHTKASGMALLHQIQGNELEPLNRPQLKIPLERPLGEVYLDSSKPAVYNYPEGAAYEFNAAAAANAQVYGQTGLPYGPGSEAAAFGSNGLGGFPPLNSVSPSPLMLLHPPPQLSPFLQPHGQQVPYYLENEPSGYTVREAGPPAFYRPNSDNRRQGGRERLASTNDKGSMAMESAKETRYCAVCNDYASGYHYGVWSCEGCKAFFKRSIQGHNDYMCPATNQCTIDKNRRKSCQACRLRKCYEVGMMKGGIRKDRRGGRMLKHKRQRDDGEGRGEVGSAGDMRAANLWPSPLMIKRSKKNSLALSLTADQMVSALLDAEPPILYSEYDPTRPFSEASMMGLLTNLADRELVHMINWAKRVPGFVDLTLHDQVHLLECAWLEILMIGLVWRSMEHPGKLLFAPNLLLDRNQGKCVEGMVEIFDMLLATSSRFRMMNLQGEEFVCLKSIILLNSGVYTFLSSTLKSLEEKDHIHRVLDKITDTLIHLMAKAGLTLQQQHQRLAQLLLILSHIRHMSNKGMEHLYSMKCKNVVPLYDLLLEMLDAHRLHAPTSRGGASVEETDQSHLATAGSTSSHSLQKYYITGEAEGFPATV
How it was run: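 In VM7Luc4E2 cells, 4,000 per well, compounds at 15 concentrations were co-incubated 22hr at 37C with 10.0nM final ICI-182,780. Luminescence from the stably transfected 4×ERE-luciferase reporter was recorded 30min after ONE-Glo addition.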

[16] = qHTS assay to identify small molecule agonists or antagonists of the thyroid stimulating hormone receptor (TSHR) signaling pathway - wild type cell line counter screen (AID 1259384; calls by dose curve)
How it was run: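 Wild-type HEK293 cells were plated 18 h at 37 C/5% CO2, pin-dosed with compound plus Ro20-1724 medium, held 30 min at room temperature, then given cAMP-d2 and anti-cAMP-cryptate; fluorescence was read after 1 h. Fifteen concentrations, triplicate.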

[17] = biological target: Progesterone receptor (Homo sapiens) (UniProt P06401); assay: qHTS assay to identify small molecule agonists of the progesterone receptor (PR) signaling pathway (AID 1346784; calls by dose curve; also: nearly all actives have a fitted effect of over 30% in size)
Chain of Progesterone receptor (Homo sapiens) (P06401 whole entry, looked up): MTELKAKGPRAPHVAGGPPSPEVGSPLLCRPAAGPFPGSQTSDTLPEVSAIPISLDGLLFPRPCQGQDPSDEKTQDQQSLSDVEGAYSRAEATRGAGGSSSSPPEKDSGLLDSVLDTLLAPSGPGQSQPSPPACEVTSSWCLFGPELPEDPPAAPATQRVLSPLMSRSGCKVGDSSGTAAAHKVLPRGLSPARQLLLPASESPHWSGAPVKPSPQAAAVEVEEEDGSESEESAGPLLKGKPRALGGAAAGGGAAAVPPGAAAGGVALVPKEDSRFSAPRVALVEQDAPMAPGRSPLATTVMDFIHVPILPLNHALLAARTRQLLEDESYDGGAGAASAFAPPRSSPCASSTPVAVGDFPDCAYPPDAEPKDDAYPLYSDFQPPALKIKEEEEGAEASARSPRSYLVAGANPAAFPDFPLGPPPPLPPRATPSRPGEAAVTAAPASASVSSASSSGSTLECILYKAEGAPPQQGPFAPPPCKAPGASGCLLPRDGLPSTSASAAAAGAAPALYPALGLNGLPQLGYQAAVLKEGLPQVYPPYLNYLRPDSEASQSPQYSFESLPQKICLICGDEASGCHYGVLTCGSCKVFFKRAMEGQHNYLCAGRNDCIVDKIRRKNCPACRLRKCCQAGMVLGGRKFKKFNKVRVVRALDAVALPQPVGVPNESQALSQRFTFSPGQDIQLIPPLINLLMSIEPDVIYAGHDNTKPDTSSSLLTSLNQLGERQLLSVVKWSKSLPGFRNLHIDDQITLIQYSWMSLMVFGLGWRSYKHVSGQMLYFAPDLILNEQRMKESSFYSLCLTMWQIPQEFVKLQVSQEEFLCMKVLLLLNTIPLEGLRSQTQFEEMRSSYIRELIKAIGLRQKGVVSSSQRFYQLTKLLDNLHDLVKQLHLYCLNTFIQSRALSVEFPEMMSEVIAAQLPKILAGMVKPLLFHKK
How it was run: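 Agonist mode, quantitative HTS format in a HEK 293T line expressing a UAS-controlled beta-lactamase reporter; 16 hr compound exposure at 37C in 2% charcoal-stripped FBS, then LiveBLAzer B/G FRET fluorescence.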

[18] = biological target: Progesterone receptor (Homo sapiens) (UniProt P06401); assay: qHTS assay to identify small molecule antagonists of the progesterone receptor (PR) signaling pathway (AID 1346795; active = well fitted inhibition curve with a large enough effect in the signal ratio in the repeat runs, not every such curve was filed as active; the % refers to the signal ratio)
How it was run: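 HEK293T PR-UAS-bla reporter cells in charcoal-stripped serum (2%) received compound after a 6 hr settling period, followed by R5020 agonist at 1 nM final; 16 hr incubation preceded the FRET substrate step and fluorescence measurement.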

[19] = qHTS assay to identify small molecule antagonists of the progesterone receptor (PR) signaling pathway - cell viability counter screen (AID 1346798); also: series mostly up to about 92 µM; nearly all actives have a fitted effect of over 50% in size
How it was run: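 Same-well multiplex: after 16 hr at 37C with compound and R5020 stimulation, HEK293T cells carrying a UAS-bla reporter received LiveBLAzer substrate (2 hr RT), then CellTiter-Glo (30 min RT) for luminescent viability.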

Measured: Potency

CC(C)(C)OC=O
not listed: [15] | [16] | [17] | [18] | [19]
inactive: all other assays above

C/C(Cl)=C/CCl
not listed: [9]
inactive: all other assays above

Cc1ccccc1OCC(=O)O
not listed: [10] | [16] | [18]
inactive: all other assays above

CCCCc1ccc(Cl)cc1
not listed: [9] | [19]
inactive: all other assays above

CN(C)c1ccncc1
not listed: [9] | [12] | [18] | [19]
inactive: all other assays above

Cc1ccc2ccccc2n1
not listed: [13] | [15] | [17]
inactive: all other assays above

C=CCN(CC=C)CC=C
not listed: [13] | [15] | [19]
inactive: all other assays above

COc1ccccc1N1CCN(CC(O)COc2cc(OC)c(OC)c(OC)c2)CC1 (centres undefined)
not listed: [9] | [12]
inactive: all other assays above
